Here are results for 35 compounds from PubChem BioAssay (NCATS).

Results filed as inconclusive are left out. Activity calls are given as the source filed them. The call rests on the fitted dose curve; in most records, active means well fitted cell-killing curve with a large enough effect; inconclusive means small, poorly fitted or top-dose-only effect, or effect the other way; inactive means no such curve, though single readings can be large or run the other way.
Potency means the concentration at half of the fitted maximal effect.

This assay can be described thus: Quantitative High-Throughput drug screen in 47 multiple myeloma cell lines against the NCATS MIPE library collection: Delta47_JCRB cell viability assay (AID 1918925; further: nearly all actives have a fitted effect of over 45% in size). Particulars: Delta47 myeloma viability, CellTiter-Glo ATP, 48 h; series mostly up to 45.8 µM. The method, boiled down: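 qHTS of the MIPE 4.0 collection: 500 myeloma cells/well, 48 h drug exposure at 37C in 5% CO2, then CellTiter-Glo for 5 min at room temperature before luminescence reading.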
As to `Cc1ccc(C(N)=O)cc1Nc1nccc(-c2cn(C(C)C)c3cnccc23)n1`, the Potency is 3.32 µM (active).
As to `N#CCNC(=O)c1ccc(-c2ccnc(Nc3ccc(N4CCOCC4)cc3)n2)cc1`, the Potency is 9.35 µM (active).
Regarding `c1ccc2c(CCNc3ccc(Nc4ccncc4)cc3)c[nH]c2c1`, the Potency is 18.7 µM (active).
With `C#Cc1cccc(Nc2ncnc3cc(OC)c(OCCCCCCC(=O)NO)cc23)c1`, the Potency was 0.0662 µM (active).
As for `C[C@@H](Oc1cc(-n2cnc3ccc(CN4CCN(C)CC4)cc32)sc1C(N)=O)c1ccccc1C(F)(F)F`, the Potency was 0.0418 µM (active).
On to `CN(c1ncccc1CNc1nc(Nc2ccc3c(c2)CC(=O)N3)ncc1C(F)(F)F)S(C)(=O)=O`, for which the Potency was 3.72 µM (active).
In the case of `COc1cccc(Nc2c(C(N)=O)cnc3c(C)cc(S(=O)(=O)c4cccc(C(=O)N(C)C)c4)cc23)c1`, the Potency result was “inactive”.
`O=C1CCC[C@@H]2[C@H]3CCC[N+]4([O-])CCC[C@@H](CN12)[C@@H]34` (stereo not given in full): the Potency result was “inactive”.
In the case of `COC(=O)C[C@](O)(CCCC(C)(C)O)C(=O)O[C@@H]1C(OC)=C[C@]23CCCN2CCc2cc4c(cc2[C@H]13)OCO4`, the Potency result is “inactive”.
For `CCN(CC)CCCCNc1ncc2cc(-c3cc(OC)cc(OC)c3)c(NC(=O)NC(C)(C)C)nc2n1`, the Potency is 9.35 µM (active).
As for `Cc1ccc(NC(=O)C2(c3ccc4c(c3)OC(F)(F)O4)CC2)nc1-c1cccc(C(=O)O)c1`, the Potency was 0.0526 µM (active).
As to `CCCCN1CCC(CNC(=O)c2c3n(c4ccccc24)CCCO3)CC1`, the Potency was 6.62 µM (active).
With `Fc1cc(-c2cccc3ncc(-c4cnn(C5CCNCC5)c4)nc23)cc(F)c1CN1CCOCC1`, the Potency is 7.43 µM (active).
In the case of `CCCn1c(=O)c2[nH]c(-c3cnn(Cc4cccc(C(F)(F)F)c4)c3)nc2n(CC)c1=O`, the Potency result is “inactive”.
The entry for `COc1ccc(-n2nc(C(N)=O)c3c2C(=O)N(c2ccc(N4CCCCC4=O)cc2)CC3)cc1` is “inactive”; for `O=C(CCCCCCNC(=O)c1cnc(N(c2ccccc2)c2ccccc2)nc1)NO` it is 3.32 µM (active); for `O=C(CCCCCCC(=O)Nc1ccc([C@H]2O[C@@H](CSc3nc(-c4ccccc4)c(-c4ccccc4)o3)C[C@@H](c3ccc(CO)cc3)O2)cc1)NO` it is 11.8 µM (active).
`COc1ccc(OC)c(-c2nnc3ccc(-c4ccc(OC)c(O[C@@H]5CCOC5)c4)nn23)c1`: the Potency was 9.35 µM (active).
`COc1cc(C(C)C)c2c(c1)S(=O)(=O)N(COc1cc(=O)n3cccc(OCCN4CCCCC4)c3n1)C2=O`: the Potency was 16.6 µM (active).
As to `C[C@@H](Oc1cc(-c2cnn(C3CCNCC3)c2)cnc1N)c1c(Cl)ccc(F)c1Cl`, the Potency is 2.09 µM (active).
Take `CCN1CCN(CC(=O)Nc2ccc(-c3cccc4c(=O)cc(N5CCOCC5)oc34)c3sc4ccccc4c23)CC1`: the Potency is 0.418 µM (active).
Take `OCc1ccc(-c2ccc(-c3ccc(CO)s3)o2)s1`: the Potency is 20.9 µM (active).
As for `O=C(c1ccc(Nc2nccc(-c3cc4ccccc4s3)n2)cc1)N1CCC(N2CCCC2)CC1`, the Potency was 2.96 µM (active).
Consider `O=C(Nc1cn[nH]c1-c1nc2ccc(CN3CCOCC3)cc2[nH]1)NC1CC1`, for which the Potency is 1.48 µM (active).
As for `CC(C)c1ccc(Cn2ccc3c4c(N)nc(NC5CC5)nc4ccc32)cc1`, the figure is 3.32 µM (active).
As for `Cc1cn(-c2cc(NC(=O)c3ccc(C)c(Nc4nccc(-c5cccnc5)n4)c3)cc(C(F)(F)F)c2)cn1`, the Potency entry was “inactive”.
Turning to `COc1cc2c(cc1-c1c(C)noc1C)ncc1[nH]c(=O)n([C@H](C)c3ccccn3)c12`, the Potency is 0.418 µM (active).
The figure for `OCCCNc1cc(-c2ccnc(Nc3cccc(Cl)c3)n2)ccn1` is 0.0264 µM (active); for `CC(C)(C)OC(=O)Nc1ccc(-c2cc(C(=O)NCCCCCCC(=O)NO)no2)cc1` it is 0.833 µM (active); for `C[C@H]1C[C@@H]2[C@@H]([C@@H](O)C[C@@]3(C)[C@H]2CC[C@]3(O)C(=O)CO)[C@@]2(C)C=CC(=O)C=C12` it is “inactive”.
For `NC(=O)Nc1cc(-c2cccc(F)c2)sc1C(=O)N[C@H]1CCCNC1`, the Potency is 0.105 µM (active).
As to `Nc1nccc(Oc2ccc(NC(=O)c3c[nH]cc(-c4ccc(F)cc4)c3=O)cc2F)c1Cl`, the Potency was 16.6 µM (active).
As for `COc1cc2c(Oc3ccc(NC(=O)C4(C(=O)Nc5ccc(F)cc5)CC4)cc3F)ccnc2cc1OCCCN1CCOCC1`, the figure is 0.418 µM (active); as for `COC(=O)C1=C(C)NC(C)=C(C(=O)OCCN2CCN(C(c3ccccc3)c3ccccc3)CC2)C1c1cccc([N+](=O)[O-])c1` (stereo not given), “inactive”; as for `O=C(Cc1ccc(-c2ccc(OCCN3CCOCC3)cc2)cn1)NCc1ccccc1`, 0.0264 µM (active).
